About 8,800 targets were measured; listed, in parts, are those with a hit and a random draw of the rest. About 0.5% of all pairs of compound and target were hits.
How the values were obtained:
Test in all cases: log2 fold change, soluble protein after heating vs DMSO (PISA); higher = thermal stabilisation; K562 lysate, 10 uM; active = over 0.2 and 3.5 SD of the protein, either way, in both replicates (recomputed)
[1] = compound: CN1CC[C@H](c2c(O)cc(O)c3c(=O)cc(-c4ccccc4Cl)oc23)[C@H](O)C1 [alvocidib]
Summary of the method: (§1)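 Soluble protein was defined as the supernatant remaining after 21,000xg for 90 min, following pooling of heated aliquots and adjustment to 0.5% NP-40 at 4°C. Before that, crude K562 extract at 1 mg/mL protein in PBS pH 7.4 with 1 mM MgCl2 was treated with 10 μM compound for 30 min and heated for 3 min across 48°C-58°C. Quantification used TMTpro 16plex LC-MS/MS with channel sums equalised, and values are log-two fold changes in thermal stability relative to solvent controls from duplicates.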

[2] = compound: CNC(=O)C1=CC=CC=C1NC2=NC(=NC=C2Cl)NC3=C(C=C(C=C3)N4CCOCC4)OC
Summary of the method: as §1

[3] = compound: CNC(=O)c1ccc(Nc2ncc(C(F)(F)F)c(NCc3nccnc3N(C)S(C)(=O)=O)n2)cc1 [defactinib]
Summary of the method: as §1

[4] = compound: COc1cc(Nc2ncc3c(n2)-c2ccc(Cl)cc2C(c2c(F)cccc2OC)=NC3)ccc1C(=O)O [alisertib]
Summary of the method: as §1

[5] = compound: COc1cc2nc(-c3cc(F)ccc3O)nc(N[C@@H]3CNC[C@H]3C(C)(C)O)c2cc1OC
Summary of the method: as §1

[6] = compound: COc1cc2ncnc(Nc3ccc(F)c(Cl)c3)c2cc1OCCCN1CCOCC1 [gefitinib]
Summary of the method: as §1

[7] = compound: CN1CCc2c(c3ccccc3n2Cc2ccc(C(=O)NO)cc2)C1 [Tubastatin A]
Summary of the method: as §1

[8] = compound: CNc1nc(-c2ccc3c(N)n[nH]c3c2)cc(N2C[C@@H](C(=O)NC3CCCCC3)CC[C@H]2C)n1
Summary of the method: as §1

[9] = compound: COC(=O)N[C@@H](C)CNc1nccc(-c2cn(C(C)C)nc2-c2cc(Cl)cc(NS(C)(=O)=O)c2F)n1 [encorafenib]
Summary of the method: as §1

[10] = compound: COC(=O)[C@H](CCSC)NC(=O)C1=C(C=C(C=C1)NC[C@H](CS)N)C2=CC=CC=C2
Summary of the method: as §1

Measured: log2 fold change

AP3D1 isoform 2 (UniProt O14617)
inactive: [1] 0.25 | [2] -0.06 | [3] 0.078 | [4] 0.093 | [5] 0.087 | [6] 0.111

ABCC5 (UniProt O15440)
inactive: [1] -0.12 | [7] 0.121 | [2] -0.002 | [3] 0.125 | [8] 0.008 | [9] 0.165 | [10] -0.032 | [5] -0.012

ACVR1 (UniProt Q04771)
Chain of UniProt Q04771 (Q04771 whole entry, looked up): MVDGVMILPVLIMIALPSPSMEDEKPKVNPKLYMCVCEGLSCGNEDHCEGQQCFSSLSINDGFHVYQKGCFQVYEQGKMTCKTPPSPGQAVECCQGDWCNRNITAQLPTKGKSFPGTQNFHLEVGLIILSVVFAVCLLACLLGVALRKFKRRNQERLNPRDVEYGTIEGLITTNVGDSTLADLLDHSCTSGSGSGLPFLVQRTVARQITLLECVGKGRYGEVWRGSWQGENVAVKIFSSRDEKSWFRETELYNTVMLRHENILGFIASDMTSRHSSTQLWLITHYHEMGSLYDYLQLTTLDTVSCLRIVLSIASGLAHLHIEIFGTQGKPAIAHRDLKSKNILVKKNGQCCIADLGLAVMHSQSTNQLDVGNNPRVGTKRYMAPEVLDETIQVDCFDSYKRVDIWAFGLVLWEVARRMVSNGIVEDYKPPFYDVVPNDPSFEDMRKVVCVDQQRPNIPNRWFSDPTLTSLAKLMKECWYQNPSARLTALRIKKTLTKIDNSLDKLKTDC
inactive: [1] 0.086 | [8] -0.056 | [4] 0.069 | [6] 0.158

AMDHD2 (UniProt Q9Y303)
inactive: [1] 0.012 | [3] -0.059

ARL13B (UniProt Q3SXY8)
Chain of UniProt Q3SXY8 (Q3SXY8 whole entry, looked up): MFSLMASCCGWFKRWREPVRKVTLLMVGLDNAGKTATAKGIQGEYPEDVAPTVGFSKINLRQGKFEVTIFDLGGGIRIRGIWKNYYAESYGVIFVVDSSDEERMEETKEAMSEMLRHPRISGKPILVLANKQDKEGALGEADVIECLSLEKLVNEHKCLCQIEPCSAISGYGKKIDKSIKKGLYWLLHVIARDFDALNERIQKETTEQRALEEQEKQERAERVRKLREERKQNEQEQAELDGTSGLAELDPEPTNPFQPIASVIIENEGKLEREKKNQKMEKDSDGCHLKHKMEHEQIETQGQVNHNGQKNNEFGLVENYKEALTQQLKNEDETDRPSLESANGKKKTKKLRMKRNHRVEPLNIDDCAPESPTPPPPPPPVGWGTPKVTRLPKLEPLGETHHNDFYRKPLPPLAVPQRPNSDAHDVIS
inactive: [1] 0.182 | [7] 0.018 | [2] 0.165 | [3] -0.025 | [8] -0.102 | [5] 0

ALKBH1 (UniProt Q13686)
inactive: [1] 0.003 | [7] -0.018 | [2] -0.113 | [3] -0.008 | [8] 0.027 | [9] -0.016 | [10] 0.073 | [4] -0.044 | [6] -0.07

AGPAT2 (UniProt O15120)
Chain of UniProt O15120 (O15120 whole entry, looked up): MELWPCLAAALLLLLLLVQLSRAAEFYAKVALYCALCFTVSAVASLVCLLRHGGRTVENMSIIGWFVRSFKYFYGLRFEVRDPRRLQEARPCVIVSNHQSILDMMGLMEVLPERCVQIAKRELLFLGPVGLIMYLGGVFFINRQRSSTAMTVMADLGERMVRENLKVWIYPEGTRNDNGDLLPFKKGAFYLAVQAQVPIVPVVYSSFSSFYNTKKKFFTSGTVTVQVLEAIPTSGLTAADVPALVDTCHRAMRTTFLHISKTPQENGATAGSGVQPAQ
inactive: [1] -0.008 | [7] 0.01 | [2] 0.091 | [3] -0.104 | [9] 0.054 | [10] -0.043 | [4] 0.009 | [6] 0.052

ALDH18A1 isoform 2 (UniProt P54886)
inactive: [7] -0.06 | [3] 0.016 | [8] -0.139

ALG3 (UniProt Q92685)
Chain of UniProt Q92685 (Q92685 whole entry, looked up): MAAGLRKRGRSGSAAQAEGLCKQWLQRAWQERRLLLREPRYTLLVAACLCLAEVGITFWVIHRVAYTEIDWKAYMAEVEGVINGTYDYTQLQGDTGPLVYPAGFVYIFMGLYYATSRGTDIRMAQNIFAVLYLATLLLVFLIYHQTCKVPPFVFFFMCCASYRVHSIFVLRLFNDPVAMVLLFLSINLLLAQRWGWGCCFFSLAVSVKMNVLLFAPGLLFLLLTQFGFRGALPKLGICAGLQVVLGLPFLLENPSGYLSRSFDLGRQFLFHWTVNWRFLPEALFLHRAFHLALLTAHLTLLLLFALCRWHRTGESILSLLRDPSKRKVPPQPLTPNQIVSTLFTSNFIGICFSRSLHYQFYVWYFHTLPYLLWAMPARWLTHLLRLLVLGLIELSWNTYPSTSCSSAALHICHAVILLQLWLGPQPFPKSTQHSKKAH
inactive: [1] -0.04 | [7] -0.009 | [2] -0.436 | [3] 0.165 | [8] -0.043 | [9] -0.061 | [10] 0.171 | [5] -0.033

ABCA3 (UniProt Q99758)
Chain of UniProt Q99758 (Q99758 whole entry, looked up): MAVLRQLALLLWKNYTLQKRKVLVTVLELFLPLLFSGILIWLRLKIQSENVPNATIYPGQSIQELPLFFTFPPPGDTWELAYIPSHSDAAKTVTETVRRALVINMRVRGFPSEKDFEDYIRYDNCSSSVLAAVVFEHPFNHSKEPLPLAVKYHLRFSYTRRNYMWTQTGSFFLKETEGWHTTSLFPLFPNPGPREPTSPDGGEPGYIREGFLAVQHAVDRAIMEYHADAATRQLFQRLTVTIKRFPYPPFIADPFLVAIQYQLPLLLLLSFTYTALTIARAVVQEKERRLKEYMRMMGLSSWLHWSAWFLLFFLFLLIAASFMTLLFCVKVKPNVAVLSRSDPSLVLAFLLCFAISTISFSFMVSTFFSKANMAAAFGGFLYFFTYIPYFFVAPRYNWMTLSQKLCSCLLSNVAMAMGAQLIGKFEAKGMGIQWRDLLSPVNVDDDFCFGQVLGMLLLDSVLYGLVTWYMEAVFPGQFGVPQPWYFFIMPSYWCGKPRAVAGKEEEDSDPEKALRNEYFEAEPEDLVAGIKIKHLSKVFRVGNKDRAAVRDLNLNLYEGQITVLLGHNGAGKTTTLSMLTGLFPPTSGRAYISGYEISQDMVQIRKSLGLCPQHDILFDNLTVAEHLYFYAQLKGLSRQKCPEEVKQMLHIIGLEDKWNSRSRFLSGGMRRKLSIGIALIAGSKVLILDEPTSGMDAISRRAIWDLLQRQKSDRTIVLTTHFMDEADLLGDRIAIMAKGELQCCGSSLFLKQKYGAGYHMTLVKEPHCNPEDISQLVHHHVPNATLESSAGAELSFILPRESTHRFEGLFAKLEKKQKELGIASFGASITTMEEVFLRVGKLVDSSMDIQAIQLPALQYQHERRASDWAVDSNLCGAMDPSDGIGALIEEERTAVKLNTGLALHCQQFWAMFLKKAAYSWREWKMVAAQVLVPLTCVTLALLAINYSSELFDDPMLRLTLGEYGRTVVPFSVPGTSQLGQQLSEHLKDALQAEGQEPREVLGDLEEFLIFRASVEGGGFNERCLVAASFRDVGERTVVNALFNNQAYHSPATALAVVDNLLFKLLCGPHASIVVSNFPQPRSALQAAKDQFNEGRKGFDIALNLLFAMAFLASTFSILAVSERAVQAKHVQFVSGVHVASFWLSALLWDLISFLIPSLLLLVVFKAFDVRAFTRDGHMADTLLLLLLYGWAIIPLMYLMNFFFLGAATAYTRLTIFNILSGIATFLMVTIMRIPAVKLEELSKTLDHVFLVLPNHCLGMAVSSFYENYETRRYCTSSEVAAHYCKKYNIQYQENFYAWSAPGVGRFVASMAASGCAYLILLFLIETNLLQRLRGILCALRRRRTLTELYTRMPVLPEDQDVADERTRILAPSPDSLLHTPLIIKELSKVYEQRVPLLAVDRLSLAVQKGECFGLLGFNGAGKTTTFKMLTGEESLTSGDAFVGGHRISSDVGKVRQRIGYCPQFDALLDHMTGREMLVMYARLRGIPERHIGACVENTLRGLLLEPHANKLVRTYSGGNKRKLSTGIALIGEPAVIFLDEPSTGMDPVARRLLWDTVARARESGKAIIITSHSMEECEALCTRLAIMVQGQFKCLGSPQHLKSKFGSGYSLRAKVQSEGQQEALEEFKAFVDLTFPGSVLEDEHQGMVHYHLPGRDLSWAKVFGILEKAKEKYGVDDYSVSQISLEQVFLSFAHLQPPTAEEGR
inactive: [1] 0.109 | [7] 0.188 | [2] -0.017 | [3] -0.037 | [8] 0.317 | [9] -0.12 | [10] 0.025 | [5] -0.09

AIMP2 isoform 2 (UniProt Q13155)
inactive: [7] -0.038 | [5] 0.115

ANKRD40 (UniProt Q6AI12)
Chain of UniProt Q6AI12 (Q6AI12 whole entry, looked up): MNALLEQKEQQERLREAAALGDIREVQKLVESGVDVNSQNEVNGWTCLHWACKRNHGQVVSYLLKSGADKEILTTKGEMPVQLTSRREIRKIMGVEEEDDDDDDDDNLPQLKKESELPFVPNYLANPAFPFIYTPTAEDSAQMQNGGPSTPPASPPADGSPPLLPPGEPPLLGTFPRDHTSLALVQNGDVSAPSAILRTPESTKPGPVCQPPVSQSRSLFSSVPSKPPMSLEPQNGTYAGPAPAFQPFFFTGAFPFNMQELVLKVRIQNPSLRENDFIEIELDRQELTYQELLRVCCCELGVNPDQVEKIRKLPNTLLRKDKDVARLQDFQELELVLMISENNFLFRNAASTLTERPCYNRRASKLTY
inactive: [1] 0.084 | [7] -0.164 | [2] 0.08 | [3] 0.095 | [8] 0.101 | [9] 0.04 | [10] -0.109 | [4] -0.188 | [6] -0.089

ACTG1 (UniProt K7EM38)
inactive: [9] -0.286 | [10] 0.142 | [5] 0.099

ANKRD10 (UniProt Q9NXR5)
inactive: [1] 0.003 | [7] -0.037 | [2] 0.018 | [3] 0.012 | [8] -0.016 | [4] -0.018 | [5] 0.035 | [6] -0.047

ACAT1, A0A5F9ZHJ0
inactive: [1] -0.023 | [7] 0.081 | [4] -0.035 | [6] -0.056

ADD1 isoform 4 (UniProt P35611)
inactive: [1] -0.397 | [7] 0.303 | [2] -0.081 | [3] 0.071 | [8] 0.051 | [9] -0.034 | [10] 0 | [5] 0.094

ANXA2 (UniProt H0YL33)
inactive: [1] 0.315 | [7] 0.109 | [2] -0.177 | [8] 0.222 | [4] 0.001 | [5] 0.005 | [6] 0.097

ABI1 isoform 6 (UniProt Q8IZP0)
inactive: [9] -0.212 | [10] 0.114 | [5] 0.023

ARHGEF2 (UniProt V9GYF0)
inactive: [7] -0.07 | [3] -0.211 | [8] 0.082 | [9] -0.035 | [10] 0.014 | [4] -0.083 | [5] 0.112 | [6] 0.229

AP5B1 (UniProt Q2VPB7)
inactive: [1] -0.091 | [7] -0.149 | [2] 0.099 | [8] -0.092 | [9] -0.017 | [10] -0.011 | [4] -0.008 | [5] -0.059 | [6] 0.05

ADK, A0A5F9ZH76
inactive: [4] 0.008 | [5] -0.063 | [6] 0.072

ABL1 isoform 2 (UniProt P00519)
Chain of UniProt P00519 (P00519 whole entry, looked up): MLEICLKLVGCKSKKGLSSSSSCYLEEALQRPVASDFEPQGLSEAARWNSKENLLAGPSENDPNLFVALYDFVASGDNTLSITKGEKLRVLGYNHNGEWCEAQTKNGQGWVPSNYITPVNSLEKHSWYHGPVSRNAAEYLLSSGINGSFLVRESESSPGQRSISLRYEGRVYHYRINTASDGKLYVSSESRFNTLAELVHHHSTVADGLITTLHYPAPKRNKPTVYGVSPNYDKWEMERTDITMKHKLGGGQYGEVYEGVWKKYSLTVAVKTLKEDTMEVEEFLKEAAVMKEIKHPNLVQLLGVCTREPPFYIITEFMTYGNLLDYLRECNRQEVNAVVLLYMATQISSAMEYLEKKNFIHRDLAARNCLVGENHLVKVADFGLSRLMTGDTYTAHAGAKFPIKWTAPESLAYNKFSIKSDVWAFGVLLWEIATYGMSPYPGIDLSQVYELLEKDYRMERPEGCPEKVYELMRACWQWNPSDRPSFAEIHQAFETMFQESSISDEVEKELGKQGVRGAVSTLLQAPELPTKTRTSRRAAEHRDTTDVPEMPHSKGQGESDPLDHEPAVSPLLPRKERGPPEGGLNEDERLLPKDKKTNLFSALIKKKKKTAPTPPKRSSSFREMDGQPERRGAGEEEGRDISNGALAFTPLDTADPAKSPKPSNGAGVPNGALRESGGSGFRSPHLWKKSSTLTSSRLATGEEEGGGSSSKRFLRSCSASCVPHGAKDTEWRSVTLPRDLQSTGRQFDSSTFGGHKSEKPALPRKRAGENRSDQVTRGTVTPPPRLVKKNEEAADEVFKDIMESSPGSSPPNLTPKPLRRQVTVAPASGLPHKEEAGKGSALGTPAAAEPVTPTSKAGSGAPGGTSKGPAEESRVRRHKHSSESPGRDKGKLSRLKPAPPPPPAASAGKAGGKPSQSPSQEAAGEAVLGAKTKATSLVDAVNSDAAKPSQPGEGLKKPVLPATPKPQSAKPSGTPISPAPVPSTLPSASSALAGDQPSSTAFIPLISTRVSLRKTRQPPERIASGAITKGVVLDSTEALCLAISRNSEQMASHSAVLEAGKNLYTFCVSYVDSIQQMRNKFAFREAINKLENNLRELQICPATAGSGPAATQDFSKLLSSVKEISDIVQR
inactive: [7] -0.091 | [2] 0.044 | [3] -0.023 | [8] -0.011 | [9] 0.039 | [10] 0.071 | [4] 0.019 | [5] -0.011

From the supplement of paper PMC10849652
